Assay outcomes: PubChem, several laboratories
GDH-TPI inh = counter-screen for M. tuberculosis FBA inhibitors: GDH-TPI coupled enzymes | GDH-TPI coupled enzyme counterscreen, NADH absorbance | inhibition, % at 4.8 µM | 360,000 tested, 1.2% active | AID 588335; in the data active means inhibition above about 30%;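 further: 0% = DMSO wells and 100% = wells lacking the enzyme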
PrPC surface inh = cell surface PrPC inhibition, primary TR-FRET screen | P04156 | TR-FRET read-out | inhibition, % at 13.8 µM | 370,000 tested, 0.43% active | AID 720596; in the data active means inhibition above about 24%; further: 0% = median of the test wells and 100% = reference compound wells
TcdB GH inh = TcdB glycohydrolase inhibition. P18177. TcdB glycohydrolase enzymatic assay, plate reader. inhibition, % at 9.99 µM. 350,000 tested, 0.24% active. AID 652162; in the data active means inhibition above about 10%
Target sequence (P18177 whole entry, looked up): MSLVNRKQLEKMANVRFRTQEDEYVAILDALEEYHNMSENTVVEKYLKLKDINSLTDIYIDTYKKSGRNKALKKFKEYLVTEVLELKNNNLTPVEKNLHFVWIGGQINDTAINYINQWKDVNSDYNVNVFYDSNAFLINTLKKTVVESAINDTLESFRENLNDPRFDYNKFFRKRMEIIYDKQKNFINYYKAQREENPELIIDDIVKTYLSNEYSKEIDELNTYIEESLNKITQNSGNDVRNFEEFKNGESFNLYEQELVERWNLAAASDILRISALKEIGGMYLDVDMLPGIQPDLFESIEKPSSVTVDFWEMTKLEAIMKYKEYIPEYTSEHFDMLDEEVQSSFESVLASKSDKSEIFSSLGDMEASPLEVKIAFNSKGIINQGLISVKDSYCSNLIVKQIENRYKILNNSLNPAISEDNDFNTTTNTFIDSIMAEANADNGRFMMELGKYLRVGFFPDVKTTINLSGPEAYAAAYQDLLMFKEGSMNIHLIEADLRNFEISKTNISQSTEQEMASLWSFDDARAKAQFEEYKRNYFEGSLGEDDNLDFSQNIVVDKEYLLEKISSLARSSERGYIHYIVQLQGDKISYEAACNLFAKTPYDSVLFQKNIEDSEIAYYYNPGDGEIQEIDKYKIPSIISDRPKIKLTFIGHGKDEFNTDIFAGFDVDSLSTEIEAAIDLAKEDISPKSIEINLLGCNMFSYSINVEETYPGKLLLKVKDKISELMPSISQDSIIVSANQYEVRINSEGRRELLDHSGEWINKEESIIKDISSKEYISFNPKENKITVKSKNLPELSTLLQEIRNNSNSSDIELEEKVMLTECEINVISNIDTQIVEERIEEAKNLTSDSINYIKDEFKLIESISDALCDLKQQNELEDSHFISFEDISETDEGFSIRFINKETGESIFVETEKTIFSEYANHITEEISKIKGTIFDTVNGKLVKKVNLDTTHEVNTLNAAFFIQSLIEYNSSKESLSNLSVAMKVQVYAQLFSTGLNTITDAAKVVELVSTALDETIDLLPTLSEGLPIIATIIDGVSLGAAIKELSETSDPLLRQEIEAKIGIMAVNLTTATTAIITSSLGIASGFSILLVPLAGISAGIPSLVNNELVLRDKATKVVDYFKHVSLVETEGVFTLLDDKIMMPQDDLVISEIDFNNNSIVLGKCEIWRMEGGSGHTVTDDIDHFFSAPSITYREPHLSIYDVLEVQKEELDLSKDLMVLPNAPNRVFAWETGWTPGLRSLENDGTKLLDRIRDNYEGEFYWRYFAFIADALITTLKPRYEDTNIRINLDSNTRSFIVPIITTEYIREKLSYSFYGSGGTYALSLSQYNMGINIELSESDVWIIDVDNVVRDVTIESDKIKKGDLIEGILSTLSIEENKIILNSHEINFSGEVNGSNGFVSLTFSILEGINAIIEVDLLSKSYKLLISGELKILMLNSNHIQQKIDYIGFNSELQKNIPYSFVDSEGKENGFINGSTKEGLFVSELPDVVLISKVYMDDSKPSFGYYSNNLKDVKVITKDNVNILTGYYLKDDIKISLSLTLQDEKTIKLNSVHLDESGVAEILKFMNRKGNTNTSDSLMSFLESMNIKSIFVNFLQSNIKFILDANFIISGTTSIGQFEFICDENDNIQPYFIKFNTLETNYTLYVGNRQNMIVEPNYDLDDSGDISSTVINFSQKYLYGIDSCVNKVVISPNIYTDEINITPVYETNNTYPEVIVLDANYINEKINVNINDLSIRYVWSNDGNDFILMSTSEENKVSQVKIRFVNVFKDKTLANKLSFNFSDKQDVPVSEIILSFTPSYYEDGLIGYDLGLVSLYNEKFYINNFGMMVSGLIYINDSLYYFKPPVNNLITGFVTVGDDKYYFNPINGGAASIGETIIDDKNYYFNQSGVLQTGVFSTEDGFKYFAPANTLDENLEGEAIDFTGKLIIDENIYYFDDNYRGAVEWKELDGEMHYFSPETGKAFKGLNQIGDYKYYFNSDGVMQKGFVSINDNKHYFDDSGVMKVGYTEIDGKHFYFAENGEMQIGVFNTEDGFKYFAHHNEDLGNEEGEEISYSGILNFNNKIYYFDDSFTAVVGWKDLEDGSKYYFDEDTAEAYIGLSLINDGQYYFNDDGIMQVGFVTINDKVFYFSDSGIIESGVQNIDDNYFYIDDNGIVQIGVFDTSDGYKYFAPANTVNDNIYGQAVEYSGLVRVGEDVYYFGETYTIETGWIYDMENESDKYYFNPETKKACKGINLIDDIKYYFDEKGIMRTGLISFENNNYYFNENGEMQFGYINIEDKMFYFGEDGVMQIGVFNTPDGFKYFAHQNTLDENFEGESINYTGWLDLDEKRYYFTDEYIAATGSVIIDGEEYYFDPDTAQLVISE
Y pestis TopoI = blocks Yersinia pestis topoisomerase I activity | activity, % at 10 µM | 360,000 tested, 0.064% active | Y. pestis Topo-I cleavage product accumulation, plate reader; in the data active means activity above about 50%, passing the limit was not always enough
Mtb FBA inh = inhibits M. tuberculosis FBA enzyme. AID 588726. 360,000 tested, 2.3% active. purified M. tuberculosis FBA, fluorescence read-out. inhibition, % at 1 µM. P9WQA3; in the data active means inhibition above about 27%;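 further: 0% = vehicle and 100% = reference inhibitor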
Starred values were filed as active, the others as inactive; . = no result shown; + = active, no number. An excerpt weighted towards active compounds, which were near 3.2% of everything screened.

SMILES | GDH-TPI inh | PrPC surface inh | TcdB GH inh | Y pestis TopoI | Mtb FBA inh
O=C1[C@@H]2[C@@H](CN3CN(c4ccccc4)N=C(c4ccccc4)[C@@]23c2ccccc2)C(=O)N1c1ccccc1 | 17.0 | 2.3 | -0.2 | 6.7 | 34.5*
COc1ccc2[nH]c3c(c2c1)CC(C)NC3=O (stereo unspecified) | 14.7 | -3.7 | 0.1 | -5.6 | 121.4*
CCOC(=O)C(=CNc1ccc(S(N)(=O)=O)cc1)C(=O)OCC | 40.5* | 2.9 | 1.3 | 4.3 | -0.8
CCOc1ccc(/C=C2\SC(N3CCCCC3)=NC2=O)cc1 | 48.0* | -0.7 | -0.5 | 4.3 | 1.6
COc1cc(/C=N/n2c(C3CCCCC3)n[nH]c2=S)cc(Br)c1O | 32.4* | 1.9 | 0.5 | 12.6 | 0.9
CCN(CC)S(=O)(=O)c1cccc(-c2cn3cccnc3n2)c1 | 24.7 | -2.8 | 1.5 | 7.9 | 180.7*
COc1ccc(/C=C2\SC(=O)N(CCNC(=O)C3=COCCO3)C2=O)cc1 | 30.8* | 4.6 | -9.4 | 0.0 | 1.7
CC(=NNC(=O)c1ccncc1)c1ccc(O)cc1O | 41.4* | 8.0 | -25.9 | -1.7 | -1.0
CC(C)NC(=O)Nc1ccc2c(c1)C(=O)N([C@@H](C)CO)C[C@H](C)[C@@H](CN(C)C(=O)NC1CCCCC1)O2 | . | . | 1.1 | . | .
Cc1c(OC(C(=O)O)c2ccccc2)ccc2c(-c3ccccc3)cc(=O)oc12 (stereo unspecified) | 23.2 | -7.5 | -1.8 | 3.7 | 6.3
COc1ccc(CC(=O)C2C(=O)N(C)c3ccccc32)cc1OC (stereo unspecified) | 17.2 | -8.4 | 10.6* | 5.6 | 5.6
O=C(COc1ccc2cc(Br)ccc2c1Br)N1CCOCC1 | 4.2 | 19.3 | -0.5 | 53.1* | 1.9
CCCCOc1ncnc2c1[nH]c1ccc(OCC)cc12 | 8.6 | 0.1 | . | 8.5 | 7.7
CCNC(=O)[C@@H]1[C@@H](CO)[C@@H]2Cn3c(ccc(-c4cccc(F)c4)c3=O)[C@H]1N2C(=O)c1cnccn1 | . | . | -3.2 | . | .
COc1ccccc1NC(=O)c1cnc2n(c1=O)CCS2 | 37.5* | 0.8 | . | 2.9 | -3.5
O=C(N[C@H]1CC[C@@H](CCn2cc(-c3cccnc3)nn2)O[C@@H]1CO)c1ccccc1F | . | . | 0.6 | . | .
COc1cc(NS(=O)(=O)c2ccc(NC(C)=O)cc2)nc(OC)n1 | -4.0 | 2.8 | . | 1.2 | 1.4
CCc1c(C)c2ccc(O)c(CN3CCCC3)c2oc1=O | 34.5* | -2.1 | 0.0 | 2.4 | .
Cc1ccc(C(=O)N/N=C/C=C/c2ccccc2)cc1 | 31.0* | 9.5 | -0.3 | -2.2 | 0.6
CCOC(=O)N1CCC(NC(=O)c2ccc3c(c2)N(C)CCS3)CC1 | 16.3 | -2.1 | . | -14.4 | 113.6*
COc1cccc2c1C(=N)c1c(O)c3c(c(O)c1C2=O)CC(O)(C(C)=O)CC3OC1CC(N)C(O)C(C)O1 (stereo unspecified) | 0.0 | . | . | 231.4* | -0.3
O=C(CNC(=O)c1ccc(F)cc1)N/N=C/c1ccc(O)c([N+](=O)[O-])c1 | 36.7* | -19.6 | -0.1 | -9.0 | -2.9
CCN(Cc1ccccc1)C(=O)c1oc2ccc(C)cc2c1C | 7.7 | 7.5 | 1.4 | 53.4* | 0.9
Cc1ccc(S(=O)(=O)Nc2ccc3c(c2)C(=O)N([C@@H](C)CO)C[C@H](C)[C@H](CN(C)Cc2ccc4c(c2)OCO4)OCCCC[C@H](C)O3)cc1 | . | . | -2.4 | . | .
Cc1nc(Cl)cc(N/N=C/c2ccc(O)cc2)n1 | 35.4* | -12.1 | 6.4 | -5.7 | -0.9
SMILES | GDH-TPI inh | PrPC surface inh | TcdB GH inh | Y pestis TopoI | Mtb FBA inh
CNC(=O)/C(C#N)=C/c1ccc(OCCOc2ccccc2)cc1 | 40.1* | 2.4 | -0.4 | -3.6 | 0.5
CCc1ccc(S(=O)(=O)ON2C(=O)c3ccccc3C2=O)cc1 | 14.2 | 0.8 | -0.8 | 3.7 | 30.2*
CNC(=O)C[C@@H]1CC[C@H]2[C@H](COc3ccc(NC(=O)Nc4cccc(C)c4)cc3C(=O)N2C)O1 | . | . | 1.4 | . | .
Cc1ccsc1C1Nc2ccccc2-c2nc3ccccc3n21 (stereo unspecified) | 11.8 | 8.2 | 1.3 | -13.9 | 178.1*
Cc1cc2c(cc1C)NC(c1cccnc1)C1=C(CC(C)(C)CC1=O)N2 (stereo unspecified) | 32.9* | 0.3 | . | 1.9 | -2.4
Cc1ccc(S(=O)(=O)N2CCC(C(=O)OCC(=O)NCCc3ccccc3)CC2)cc1C | 2.1 | -1.9 | 16.3* | 11.4 | 2.3
CCCCn1c(=NC(=O)c2cccnc2)c(C#N)cc2c(=O)n3cccc(C)c3nc21 | 6.4 | -3.8 | . | 8.9 | 193.9*
O=[N+]([O-])c1ccc(N2N=C(c3ccccc3)CC2c2ccccc2O)cc1 (stereo unspecified) | 3.9 | 9.9 | 0.6 | -14.7 | -12.4
O=C(Nc1cccc(F)c1)N1CC(=O)N2[C@H](CO)[C@@H](c3ccc(C#Cc4cccnc4)cc3)[C@@H]2C1 | . | . | 0.3 | . | .
COc1ccc(COc2ccc3ccc(=O)oc3c2)cc1 | 11.0 | 8.2 | -5.9 | 5.1 | 6.3
Cc1ccc2c(c1)c1nc3ccccc3nc1n2CCN1CCOCC1 | 33.9* | -14.2 | . | 13.5 | -2.6
FC(F)(F)C(F)(F)C(F)(F)c1nc2nc(Cl)c(Cl)nc2[nH]1 | 34.2* | 12.0 | 2.7 | 5.5 | 14.3
CC(=O)Oc1cccc2c1C(=O)C1CC=CC(OC(C)=O)C1C2=O (stereo unspecified) | 6.9 | -58.4 | -1.1 | 60.9* | -4.0
CN(C)CC(=O)N[C@@H]1CC[C@H](CC(=O)NCCN2CCCCC2)O[C@@H]1CO | . | . | -1.2 | . | .
Nc1ccc(C(=O)N/N=C/c2cn(Cc3ccccc3)c3ccccc23)cc1 | 36.5* | 11.7 | -0.3 | -10.6 | 1.4
O=C(Cn1c(-c2cncs2)nc2ccccc21)NCc1cccs1 | . | -1.4 | . | . | .
COCC(=O)Nc1ccc2c(c1)C(=O)N(C)C[C@H](OC)[C@H](C)CN(C(=O)c1cnccn1)[C@H](C)CO2 | . | . | 0.0 | . | .
O=C(N/N=C/c1ccco1)c1cccc(NC(=O)c2ccccc2Cl)c1 | 31.6* | -2.7 | 1.5 | 6.1 | -1.1
CN(C)CC#Cc1cccc(-c2nc(C(=O)O)cc3c2[C@H](CCO)N(S(=O)C(C)(C)C)C3)c1 (stereo partly specified) | . | . | -0.1 | . | .
COc1ccc(OC)c(CN2CCN(Cc3cc(=O)oc4cc(O)ccc34)CC2)c1 | 10.5 | -5.8 | -0.3 | -4.2 | 114.7*
O=C1NC(=O)N(c2ccccc2)C(=O)/C1=C/c1coc2ccc(O)cc2c1=O | 31.2* | -1.6 | -9.7 | -7.0 | -0.7
O=C(N/N=C/c1cccc([N+](=O)[O-])c1)c1cccc(Br)c1 | -6.0 | -1.2 | -0.8 | -7.0 | -2.8
CN1CC(=O)N/C1=N\C(=O)Nc1ccc(O)cc1 | -3.8 | -0.4 | 13.0* | 6.1 | 1.4
CN1CCN(C(=O)C[C@H]2CC[C@@H](NC(=O)Cc3ccccn3)[C@H](CO)O2)CC1 | . | . | 0.0 | . | .
CCN(CC)CCNC(=O)c1cc2c(-c3ccc(Cl)cc3)nn(C)c2s1 | 12.0 | -10.2 | 5.6 | -13.4 | 135.8*
SMILES | GDH-TPI inh | PrPC surface inh | TcdB GH inh | Y pestis TopoI | Mtb FBA inh
CC(C)N(Cc1c(O)ccc2c(=O)c(-c3ccc(Cl)cc3)coc12)C(C)C | 6.4 | 0.2 | 0.3 | 2.7 | 7.4
COc1ccc(Cn2c(O)c(/C=N/NC(=O)c3ccccc3O)c(=O)[nH]c2=O)cc1 | 26.6 | -0.8 | 0.2 | 0.6 | 9.7
CCn1c2ccccc2c2cc(NC(=O)CNCc3ccccc3OC)ccc21 | 15.5 | 4.4 | 1.1 | 4.1 | -0.2
Cc1nn(Cc2ccccc2Cl)c(C)c1NC(=O)c1ccn(C)n1 | 8.5 | 7.5 | . | 2.3 | -0.9
O=C(C[C@H]1CC[C@@H](NC(=O)C2CCC2)[C@@H](CO)O1)NCC1CC1 | . | . | -1.6 | . | .
COc1ccc(CC(=O)N2CCN(C(=O)Cc3ccc(OC)cc3)CC2)cc1 | 1.2 | 1.1 | . | 11.6 | 4.4
